The text below walks through data of PubChem BioAssay.

Assay [1] deals with Cell division control protein 42 homolog (Homo sapiens) (UniProt P60953). The assay is described as follows: activated mutant Cdc42 GTP-binding inhibitors, dose response, biochemical, multiplex bead flow cytometry, Bodipy-FL-GTP (AID 1333;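 active = fitted half-maximal concentration within the tested dose range, moderate curve steepness, a statistically real signal drop, and little compound fluorescence or tag-binding interference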).
Sequence of Cell division control protein 42 homolog (Homo sapiens) (P60953 whole entry, looked up): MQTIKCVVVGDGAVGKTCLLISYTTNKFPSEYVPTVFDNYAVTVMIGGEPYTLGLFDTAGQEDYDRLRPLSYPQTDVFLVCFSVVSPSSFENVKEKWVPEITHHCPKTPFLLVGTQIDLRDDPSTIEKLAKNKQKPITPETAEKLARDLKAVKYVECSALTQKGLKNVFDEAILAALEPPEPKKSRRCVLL
Assay [2] shares this target. The assay can be described thus: wildtype Cdc42 GTP-binding inhibitors, dose response, biochemical, multiplex bead flow cytometry, Bodipy-FL-GTP (AID 1334). As to conditions: bead-based flow cytometry, Bodipy-FL-GTP binding to GST-Cdc42; at 100 µM (top of the series) unless noted.
For assay [3], the target named is GTPase HRas (Homo sapiens) (UniProt P01112). The assay is described as follows: inhibitors of GTP binding to wildtype Ras, dose response, biochemical, multiplex bead flow cytometry (AID 1335;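 active = fitted half-maximal concentration within 10 nM to 100 µM, steepness 0.5 to 2, significant signal drop, low assay interference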). To be noted: bead-based flow cytometry, Bodipy-GTP binding to GST-Ras; at 100 µM (top of the series) unless noted.
Sequence of GTPase HRas (Homo sapiens) (P01112 whole entry, looked up): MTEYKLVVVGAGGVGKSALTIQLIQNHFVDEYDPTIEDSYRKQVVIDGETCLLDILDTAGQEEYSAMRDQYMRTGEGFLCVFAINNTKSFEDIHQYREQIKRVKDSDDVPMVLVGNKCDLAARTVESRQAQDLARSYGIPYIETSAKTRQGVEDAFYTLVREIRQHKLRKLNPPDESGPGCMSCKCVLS
Assay [4] deals with Ras-related protein Rab-7a (dog), GTP binding. The assay can be described thus: Rab7 GTP binding inhibitors, potency, dose response, biochemical, wildtype, multiplex bead flow cytometry (AID 1336; call rule not given here).
In assay [5] the target is Ras-related C3 botulinum toxin substrate 1 (Homo sapiens) (UniProt P63000). The assay is described as follows: wildtype Rac1 GTP binding inhibitors, dose response, biochemical, multiplex bead flow cytometry (AID 1340;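 active = dose curve with midpoint inside tested range, moderate steepness, plateau gap beyond fit error, low compound glow and bead-link interference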). As to conditions: GST-Rac1 beads, Bodipy-FL-GTP binding; at 100 µM (top of the series) unless noted.
Assay [6] concerns the target GTPase HRas (Homo sapiens) (UniProt P01112). The assay can be described thus: activated Ras mutant GTP binding inhibitors, dose response, biochemical, multiplex bead flow cytometry (AID 1341;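 active = dose-response curve with midpoint inside the tested range, moderate steepness, significant amplitude and little compound fluorescence or bead-attachment interference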;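 also: GST-tagged constitutively activated Ras mutant immobilized on beads and multiplexed with other GTPases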).

For part of these data: Measured potencies and affinities stand elsewhere. Calls of active or inactive are those of the source.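 The calls were made as follows, unless noted: active = fitted half-maximal concentration within the tested range, moderate curve steepness, significant signal drop, and little compound fluorescence or bead-linkage interference; inactive = the rest.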

Regarding `COc1cccc(CNCc2ccc(C(=O)O)s2)c1`, the molecule was classed as inactive in assay [1], in assay [4] and in assay [6]. The fluorescence, percent of control (lower = inhibition) in assay [2] amounted to 61.9%. The GTP binding, percent of control in assay [3] is 84.8%. The molecule further yielded a GTP binding signal, raw median fluorescence (lower = inhibition) (MCF (arbitrary fluorescence units)) in assay [5] of 32.9.

Take `O=S1(=O)N=C(N(CCO)/N=C/C=C/c2ccccc2)c2ccccc21`: the outcome in assay [1], in assay [4] and in assay [6] was inactive. In assay [2], the fluorescence, percent of control (lower = inhibition) came to 22.8%. Moreover, the GTP binding, percent of control in assay [3] stood at 35.3%. The GTP binding signal, raw median fluorescence (lower = inhibition) (MCF (arbitrary fluorescence units)) in assay [5] came to 101.

With `O=C(C#Cc1ccccn1)c1ccc([N+](=O)[O-])cc1`, the molecule was called inactive in assay [1], in assay [4] and in assay [6]. For the same molecule, the fluorescence, percent of control (lower = inhibition) in assay [2] is 51%. Moreover, the GTP binding, percent of control in assay [3] was 162%. Besides, the GTP binding signal, raw median fluorescence (lower = inhibition) (MCF (arbitrary fluorescence units)) in assay [5] is 56.2.

Consider `Cc1ccn2c(NCc3ccc4c(c3)OCO4)c(-c3ccc(O)cc3)nc2c1`, for which the result in assay [1], in assay [4] and in assay [6] was inactive. The fluorescence, percent of control (lower = inhibition) in assay [2] worked out at 60.4%. In addition, the GTP binding, percent of control in assay [3] came out at 75%. In addition, the GTP binding signal, raw median fluorescence (lower = inhibition) (MCF (arbitrary fluorescence units)) in assay [5] stood at 0.

Turning to `Cc1ccc(CSc2nnc(-c3ccccc3N)c(=O)[nH]2)cc1`, the molecule was classed as inactive in assay [1], in assay [4] and in assay [6]. Besides, in assay [2], the fluorescence, percent of control (lower = inhibition) came to 34.1%. The GTP binding, percent of control in assay [3] came out at 80.1%. In assay [5], this molecule had a GTP binding signal, raw median fluorescence (lower = inhibition) (MCF (arbitrary fluorescence units)) of 259.

`Cc1[nH]c2ccccc2c1/C=C/C(=O)c1ccccc1`: the outcome in assay [1], in assay [4] and in assay [6] was inactive. In assay [2], the fluorescence, percent of control (lower = inhibition) worked out at 68.9%. This molecule yielded a GTP binding, percent of control in assay [3] of 81.7%. This molecule also yielded a GTP binding signal, raw median fluorescence (lower = inhibition) (MCF (arbitrary fluorescence units)) in assay [5] of 216.

Turning to `O=C(N/N=C(\c1ccccc1)c1ccccn1)c1cccc([N+](=O)[O-])c1`, the molecule was called inactive in assay [1], in assay [4] and in assay [6]. In assay [2], the fluorescence, percent of control (lower = inhibition) turned out to be 31.4%. The GTP binding, percent of control in assay [3] came to 68.7%. In addition, the GTP binding signal, raw median fluorescence (lower = inhibition) (MCF (arbitrary fluorescence units)) in assay [5] turned out to be 143.

Turning to `O=C(Nc1ccccc1C(=O)N1CCOCC1)C1CCC(=O)N1C1CCCC1` (stereo not given), the molecule was called inactive in assay [1], in assay [4] and in assay [6]. For the same molecule, the fluorescence, percent of control (lower = inhibition) in assay [2] was 51.3%. In addition, the GTP binding, percent of control in assay [3] was 62.7%. In assay [5], this molecule came in with a GTP binding signal, raw median fluorescence (lower = inhibition) (MCF (arbitrary fluorescence units)) of 210.

On to `COc1ccc(/C=N/Nc2ncnc3sc4c(c23)CCCC4)cc1O`, for which the outcome in assay [1], in assay [4] and in assay [6] was inactive. Moreover, in assay [2], the fluorescence, percent of control (lower = inhibition) was 30.6%. In assay [3], this molecule displayed a GTP binding, percent of control of 42.8%. Moreover, the GTP binding signal, raw median fluorescence (lower = inhibition) (MCF (arbitrary fluorescence units)) in assay [5] came to 112.

Regarding `COc1cc2[nH]c(=S)nc(NC3CCCC3)c2cc1OC`, the molecule was classed as inactive in assay [1], in assay [4] and in assay [6]. For the same molecule, the fluorescence, percent of control (lower = inhibition) in assay [2] was determined as 25.9%. Moreover, in assay [3], the GTP binding, percent of control stood at 56.7%. Moreover, the GTP binding signal, raw median fluorescence (lower = inhibition) (MCF (arbitrary fluorescence units)) in assay [5] was found to be 124.

For the molecule `O=C(O)c1cc(N2N=C(C(F)(F)F)/C(=C/C=C/c3ccco3)C2=O)ccc1Cl`, the call in assay [1], in assay [4] and in assay [6] was inactive. Also, the fluorescence, percent of control (lower = inhibition) in assay [2] is 22.4%. Moreover, the GTP binding, percent of control in assay [3] came out at 69.8%. In addition, the GTP binding signal, raw median fluorescence (lower = inhibition) (MCF (arbitrary fluorescence units)) in assay [5] is 174.

`O=C(c1n[nH]c(=O)c2ccccc12)N1CCN(C2c3ccccc3-c3ccccc32)CC1`: the outcome in assay [1], in assay [4] and in assay [6] was inactive. The fluorescence, percent of control (lower = inhibition) in assay [2] is 87%. The same molecule gave a GTP binding, percent of control in assay [3] of 156%. The GTP binding signal, raw median fluorescence (lower = inhibition) (MCF (arbitrary fluorescence units)) in assay [5] turned out to be 175.

As for `COc1cc([N+](=O)[O-])cc(/C=N/NC(=O)c2ccc(NC(=O)c3ccc(C)cc3)cc2)c1O`, the molecule was classed as inactive in assay [1], in assay [4] and in assay [6]. Moreover, the fluorescence, percent of control (lower = inhibition) in assay [2] worked out at 33%. The molecule also came in with a GTP binding, percent of control in assay [3] of 77.6%. In addition, the GTP binding signal, raw median fluorescence (lower = inhibition) (MCF (arbitrary fluorescence units)) in assay [5] came to 226.

In the case of `O=c1[nH]c2sc3c(c2c2nncn12)CCCC3`, the result in assay [1], in assay [4] and in assay [6] was inactive. For the same molecule, the fluorescence, percent of control (lower = inhibition) in assay [2] stood at 23.4%. The same molecule yielded a GTP binding, percent of control in assay [3] of 59.2%. The molecule further yielded a GTP binding signal, raw median fluorescence (lower = inhibition) (MCF (arbitrary fluorescence units)) in assay [5] of 103.

Turning to `CN(C)c1ccc(/C=C2\SC(=S)N(Nc3ncc(C(F)(F)F)cc3Cl)C2=O)cc1`, the result in assay [1], in assay [4] and in assay [6] was inactive. In addition, the fluorescence, percent of control (lower = inhibition) in assay [2] was 139%. In addition, in assay [3], the GTP binding, percent of control is 236%. Also, in assay [5], the GTP binding signal, raw median fluorescence (lower = inhibition) (MCF (arbitrary fluorescence units)) was determined as 230.
